An excerpt weighted towards active compounds, which were near 1.7% of everything screened.
GLP-1R agonist = activates the human GLP-1 receptor; P43220; HEK293 GLP-1R CRE-luciferase, luminescence, 4-6 h; cells express a hypersensitive GLP-1R form; Potency, µM (top dose mostly 45.6 µM), without a hit: top-dose activation, most hits filed as activators; 0.007% of 380,000 active; AID 624172; further: % of control where 0% means no effect
GLP1R inv ag = acts as inverse agonist at human GLP-1 receptor. HEK293 GLP-1R CRE-luciferase, luminescence, 24 h; GLP-1R form is constitutively active. 1.6% of 410,000 active. Potency, µM (highest dose often 38.3 µM), without a hit: top-dose activity change, negative = inhibition, actives largely listed as inhibitors. AID 624417. P43220; further: on the % scale 0 is the no-effect control and ±100 the full control effect; nearly all actives have a fitted effect of over 55% in size
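Cells are plated, allowed 12 hours at 37 deg C, then treated with compounds for 24 hr before luciferase detection reagent is added and luminescence is read after 12 min at room temperature. The HEK293 line carries constitutively active GLP-1R with a cAMP-responsive reporter.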
PTHR1 agonist = PTHR1 (human) receptor agonism. AID 743266. Potency, µM (series often up to 115 µM), inactives show at the top dose activation, usual class: activators. Q03431. HEK293 GP2 PTHR1 cells, GloSensor cAMP luminescence, 1 h. 0.075% of 410,000 active; further: nearly all actives have a fitted effect of over 55% in size
Target sequence (Q03431 whole entry, looked up): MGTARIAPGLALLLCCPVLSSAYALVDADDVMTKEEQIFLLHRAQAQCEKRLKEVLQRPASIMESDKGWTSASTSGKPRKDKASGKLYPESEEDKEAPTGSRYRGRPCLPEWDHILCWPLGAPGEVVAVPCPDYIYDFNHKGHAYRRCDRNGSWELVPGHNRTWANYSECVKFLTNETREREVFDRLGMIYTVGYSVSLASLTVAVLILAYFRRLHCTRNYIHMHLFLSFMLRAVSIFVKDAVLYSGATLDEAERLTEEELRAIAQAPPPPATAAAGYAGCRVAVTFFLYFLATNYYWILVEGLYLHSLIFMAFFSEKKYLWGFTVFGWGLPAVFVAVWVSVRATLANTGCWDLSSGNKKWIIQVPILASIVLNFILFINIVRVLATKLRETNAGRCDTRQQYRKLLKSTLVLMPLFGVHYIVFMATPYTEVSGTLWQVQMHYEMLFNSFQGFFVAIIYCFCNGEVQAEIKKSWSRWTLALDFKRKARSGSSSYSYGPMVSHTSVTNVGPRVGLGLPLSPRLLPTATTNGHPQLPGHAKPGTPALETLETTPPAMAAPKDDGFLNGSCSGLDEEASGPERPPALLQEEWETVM
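HEK-293-derived GP2 cells expressing PTHR1 and a GloSensor cAMP reporter, 3,000/well, plated overnight, given luciferin plus IBMX (each 0.5 mM as added) for 1 h at 37 °C, then compound for 1 h at 37 °C. Luminescence was read after 15 min at room temperature.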
GLP1R cytotox = cytotoxicity in counter-screen for GLP-1R inverse agonists | HEK293 cAMP-luciferase reporter cells, luminescence, 24 h | Potency, µM (series often up to 38.3 µM), without a hit: at the top dose activity change, negative = inhibition, actives largely listed as inhibitors | 0.13% of 410,000 active | AID 624418;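 further: loss of luciferase light is scored as toxicity; on the % scale 0 is the no-effect control and ±100 the full control effect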
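1536-well qHTS counterscreen of the MLSMR; 200 cells/uL, 12 h pre-incubation, 23 nL cpd, 24 h at 37 deg C 5% CO2, luciferase detection reagent, 12 min RT, luminescence. Inhibition = undesired.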
The depositor's hits bear a star; i = inactive; ? = inconclusive; · = not tested or not shown; [ ] = dose if it differs, or a comment. The call rests on the fitted dose curve; in most records, active means well fitted curve in the direction sought with a large enough effect; inconclusive means small, poorly fitted or top-dose-only effect, or another doubt; inactive means no such curve, though single readings can be large; an effect the other way counts as inactive or inconclusive. Potency means the concentration at half of the fitted maximal effect.

SMILES | GLP-1R agonist | GLP1R inv ag | PTHR1 agonist | GLP1R cytotox
Cc1cc(N2CCN(C)CC2)nc(-c2ccccc2O)n1 | 15.0% | 3.98µM* | i | 0.0%
CCCCN=C(NNc1ccc(Br)cc1)C(=O)OCC | 1.7% | ? | i | -20.3%
CCN(CC)CCCN(Cc1cc2cc(OC)ccc2[nH]c1=O)C(=O)Nc1ccc(F)cc1 | 14.1% | 4.47µM* | i | -18.4%
CN(C)S(=O)(=O)c1ccc(NC(=O)N2CCN(c3cccc(C(F)(F)F)c3)CC2)cc1 | -13.7% | 3.55µM* | -38.8% | -6.4%
CCC1CCCCN1C(=O)COc1ccc(N(C)S(=O)(=O)c2ccc(C)cc2)cc1 (stereo not given) | 7.9% | 3.16µM* | -4.1% | 3.1%
O=C1CN(C(=O)c2ccc(Br)o2)C(c2ccc(F)cc2)c2cc(Cl)ccc2N1 (stereo not given) | -3.8% | 3.55µM* | 6.5%[57.5 µM] | -11.3%
Cc1ccc(C(C)C)c(OCC(=O)Nc2ccc3c(c2)nc(CCN2CCCCC2)n3C)c1 | 16.9% | 8.91µM* | -3.9% | -15.9%
Cc1ccc(S(=O)(=O)N2CCCCC2C(=O)Nc2ccc(N(C)C)cc2)cc1 (stereo not given) | 11.4% | 7.08µM* | -27.8% | -13.1%
COc1ccccc1C1CC(c2c(-c3ccccc3)c3cc(Cl)ccc3[nH]c2=O)=NN1S(C)(=O)=O (stereo not given) | -6.0% | 10µM* | -11.3%[57.5 µM] | -23.3%
Cn1cc(C(=O)N/N=C/c2c(O)ccc3ccccc23)ccc1=O | -0.5% | 3.16µM* | i | 53.3%
CCN(CC)CCOC(=O)c1ccc(N)cc1Cl | -3.8% | · | · | ·
Cc1cc(N2CCN(C)CC2)nc2ccc(NC(=S)N3CCCCCC3)cc12 | 21.3% | 11.2µM* | i | -15.4%
CCOc1ccccc1/C=N\Nc1cnn(Cc2ccccc2)c(=O)c1Cl | 13.5% | 7.94µM* | -7.7% | -21.7%
CC1CN(C(=O)c2ccccc2OCc2ccc(Cl)cc2Cl)CC(C)O1 (stereo not given) | 9.6% | 10µM* | -16.1% | 19.6%
CC(C)N(Cc1nc(-c2ccc(Cl)cc2)no1)C(=O)c1ccc(C(C)(C)C)cc1 | -2.8% | -6.7% | -36.3% | 7.8%
CC(C)c1ccc(NC(=O)C(c2ccccc2)N(C)C(=O)CCc2c[nH]c3ccccc23)cc1 (stereo not given) | -0.5% | 10µM* | -3.3% | -1.7%
Cn1ncc2c(=S)nc(Cl)[nH]c21 | 3.9% | 10µM* | i | ?
COc1ccc(Br)cc1/C(C)=N/NC1=NCCN1 | -5.0% | 0.0% | -37.6% | -1.7%
COc1ccccc1C(=O)NC(=O)COC(=O)Cc1n[nH]c(=O)c2ccccc12 | 1.4% | 39.0% | 50.1µM* | 12.8%
CCOc1cc(CNCCO)cc(Br)c1OCc1ccccc1 | 7.4% | 6.31µM* | -0.6% | -28.2%
CCn1ccnc1CN(C)Cc1cn(-c2cccc(C)c2)nc1-c1cccc(F)c1 | -3.2% | 12.6µM* | ? | ?
CCCn1nnc(NC(=O)COc2cc(C)ccc2C(C)C)n1 | 2.0% | 0.0% | i | -20.4%
OCCN(CCO)c1ccc(C(c2ccccc2Cl)c2ccc(N(CCO)CCO)cc2Cl)c(Cl)c1 | -4.5% | 5.01µM* | -9.6% | ?
Cc1cccc(-n2cc(CN(C)Cc3nccn3C)c(-c3cccc(F)c3)n2)c1 | -5.0% | ? | -51.8% | ?
CCOC(=O)c1[nH]c2c(c1Cc1ccccc1)C(=O)CC(c1ccc(C(C)(C)C)cc1)C2 (stereo not given) | · | 11.2µM* | i | 0.3%
SMILES | GLP-1R agonist | GLP1R inv ag | PTHR1 agonist | GLP1R cytotox
O=C(NCCCN1CCOCC1)/C(=C/c1ccc(-c2cccc([N+](=O)[O-])c2)o1)NC(=O)c1ccccc1 | -2.9% | -6.1% | i | -1.0%
Cc1ccc(Cn2c(=O)n(-c3cc(C)cc(C)c3)c(=O)c3oc4ccccc4c32)cc1 | · | 1.7% | -26.9% | 2.9%
Cc1[nH]c2ccccc2c1/C=N/Nc1ccc([N+](=O)[O-])cc1 | 3.8% | 2.82µM* | -5.2% | ?
Cc1cc(O)c2c(C)c(CC(=O)N3CCN(C(=O)C4COc5ccccc5O4)CC3)c(=O)oc2c1 (stereo not given) | -0.4% | 6.31µM* | -43.5% | 12.0%
Cc1ccc(C)c(NC(=O)CCc2c(C)nn(-c3ccc(N4CCCC4)nn3)c2C)c1 | · | 4.1% | i | -10.5%
O=C(NC1CCN(Cc2ccccc2)CC1)c1ccc(Cn2c(=O)c3ccccc3n(Cc3ccc(F)cc3)c2=O)cc1 | · | 19.4% | i | -8.3%
CCOc1ccc(NS(=O)(=O)c2cc(NC(=O)CCC(=O)c3cccs3)ccc2Cl)cc1 | 11.0% | 10µM* | i | -30.2%
O=C(CC1C(=O)N(c2ccccc2)C(=O)N1Cc1ccc(F)cc1)Nc1cccc(F)c1 (stereo not given) | · | ? | i | -9.6%
CCCCOCC(O)Cn1c(C)nc2ccccc21 (stereo not given) | -2.3% | -29.1% | 9.2%[57.5 µM] | -13.1%
O=C(Nc1ccc(OCc2cc(=O)n3c4c(sc3n2)CCCC4)cc1)c1ccccc1 | -0.9% | 8.0% | -77.3% | -6.7%
COc1cccc(CNC(=O)CCC2CCCN(Cc3cc4ccccc4o3)C2)c1 (stereo not given) | 9.0% | 11.2µM* | i | 0.5%
CN(C)c1ccc(C2CNC(c3ccc(Cl)c([N+](=O)[O-])c3)c3[nH]c4ccccc4c32)cc1 (stereo not given) | -2.3% | 4.47µM* | i | 14.7%
COc1cc(CNC(C)(C)CO)cc(Br)c1OCc1ccc(Cl)cc1Cl | -27.4% | ? | i | -14.3%
CCCC(c1nnnn1CC1CCCO1)N1CCN(c2nc3ccccc3s2)CC1 (stereo not given) | 6.4% | ? | -50.7%[57.5 µM] | -1.4%
CN(C)CCOC1c2ccccc2CCc2ccc3ccccc3c21 (stereo not given) | 1.9% | 5.62µM* | -11.8% | ?
CCOc1cc(/C=N/NC(=O)Cc2ccc(C(F)(F)F)cc2[N+](=O)[O-])c(Br)cc1OC | -8.8% | -18.1% | 28.8%[57.5 µM] | -8.8%
CCCCC1C2=C(CC(C)(C)CC2=O)OC2=C1C(=O)CC(C)(C)C2 | 4.1% | 8.91µM* | i | -7.3%
Cc1nc2c(-c3ccc(F)cc3)cnn2c(N)c1-c1ccc(F)cc1 | 16.1% | 2µM* | -17.5% | -16.4%
Cc1ccc(/C=N/n2c(-c3ccccc3)csc2=S)cc1 | -3.9% | · | · | ·
Cc1cccc(NC(=O)N2CCc3c(sc4c3CCCC4)C2c2ccc(F)cc2)c1 (stereo not given) | · | ? | i | 0.0%
COc1ccc(NC(=O)c2ccc3c(c2)NC(=O)CS3)cc1 | -5.3% | 4.4% | -51.1% | -0.1%
Cc1ccc2[nH]c3c(c2c1)CCCC3NCCO (stereo not given) | -4.1% | 10µM* | -20.6% | -3.6%
O=C(Nc1ccc(Cn2cccn2)cc1)c1ccc(COc2ccc(Br)cc2)cc1 | -6.9% | 4.3% | -8.3% | 4.8%
CN(C)CCN(C(=O)c1ccc(S(=O)(=O)N2CCCC2)cc1)c1nc2ccc(Br)cc2s1 | -4.2% | 5.62µM* | i | 62.3%
COc1ccc(CCNC(=O)c2cccc(S(=O)(=O)N3CCCCC3)c2)cc1 | 2.5% | ? | -28.5% | -15.8%
O=[N+]([O-])c1ccc(N/N=C2\CC3CC=CC23)c([N+](=O)[O-])c1 (stereo not given) | 16.8% | -10.3% | -40.2% | 5.6%
CSc1ccc(/C=N/n2c(C3CCCCC3)n[nH]c2=S)cc1 | 20.1% | ? | i | 0.1%

Bioassay records (PubChem BioAssay)
